From article PMC7819943, “Rice protein-binding microarrays: a tool to detect cis-acting elements near promoter regions in rice”
Over roughly 39,000 sequences, “fluorescence intensity (a.u.)” has its median near 4,300; the highest 2% begin near 39,000. Only a selection was taken, and the highest values are over-represented in it overall.

Target: T1, OsSMF1 (Oryza sativa, UniProt Q6ZLB0 1-436)
T1 sequence: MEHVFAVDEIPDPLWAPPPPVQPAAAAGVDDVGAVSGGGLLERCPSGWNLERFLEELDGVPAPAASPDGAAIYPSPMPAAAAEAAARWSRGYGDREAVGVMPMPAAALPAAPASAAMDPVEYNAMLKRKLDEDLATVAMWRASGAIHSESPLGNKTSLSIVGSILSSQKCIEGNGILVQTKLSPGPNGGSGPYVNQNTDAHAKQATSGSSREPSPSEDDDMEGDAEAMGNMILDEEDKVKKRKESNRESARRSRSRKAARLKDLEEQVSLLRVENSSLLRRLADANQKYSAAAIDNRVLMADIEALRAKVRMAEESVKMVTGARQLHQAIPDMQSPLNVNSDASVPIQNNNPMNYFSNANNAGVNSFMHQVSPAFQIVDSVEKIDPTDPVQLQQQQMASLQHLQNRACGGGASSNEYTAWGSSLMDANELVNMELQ
Experiment: protein-binding microarray (RPBM); PBS, 2% BSA, 51.3 ng/ul salmon testes DNA, 50 uM zinc acetate, 200 nM TF, 25 C, 1 h; high values mean tight binding
Settings: protein: recombinant; tags: N-terminal polyhistidine and DsRed monomer fusion (pET32a); chain copies: 2; label: CyDye5-dUTP incorporated in the synthesized complementary strand; 3' TTTTT single-stranded linker to array surface; dsDNA, one strand shown
Outline: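 Using Ni–NTA, transcription factors fused N-terminally to polyhistidine and DsRed were purified after expression in E. coli BL21-CodonPlus. These were incubated at 200 nM with a blocked, double-stranded custom Agilent array for 1 h at 25 °C in a buffer containing 50 µM zinc acetate, and the array was washed. The binding signal is per-feature fluorescence intensity (arbitrary units) on an Axon 4000B scanner.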

Sequence | binding signal
CTACACACGAGACGTGCAAACCTGCAGATTTTGTTACTTGCGGAGTCACCTAGTGCAG | 4830 fluorescence intensity (a.u.)
TTCTCCCACCGCATCCTCTCTCCCCTTGAGTATTTACTTTCGGAGTCACCTAGTGCAG | 3420 fluorescence intensity (a.u.)
CACAACCACAAGGTTGTCATTACCTCTATCATCGGTGTAACGGAGTCACCTAGTGCAG | 3380 fluorescence intensity (a.u.)
ACCAGCCACGTAGGCGCCACGTCAGCTAAAACCGCCTTCACGGAGTCACCTAGTGCAG | 19900 fluorescence intensity (a.u.)
TAAATAATTGCCATTGCCATGCTGCCACGTGTCATGGGACCGGAGTCACCTAGTGCAG | 49900 fluorescence intensity (a.u.)
AGATTAAGGAGTCCTCCATCTATATAATCCAATCTATCTCCGGAGTCACCTAGTGCAG | 21400 fluorescence intensity (a.u.)
TGACCTAATACATTCATGCTGACTAGCGTTTACGTGGCAACGGAGTCACCTAGTGCAG | 14100 fluorescence intensity (a.u.)
TCACTTCTCTCCTCCACATGTGCATACAACTGACTTATAACGGAGTCACCTAGTGCAG | 4660 fluorescence intensity (a.u.)
AGCAACCAAATCTTCCCAATTCTCACTTGCTCCTAGATACCGGAGTCACCTAGTGCAG | 3840 fluorescence intensity (a.u.)
CAAGCTCATCAACTTCGTTCGGTCCAAGGTGCGTCAGGGTCGGAGTCACCTAGTGCAG | 3180 fluorescence intensity (a.u.)
TAATTGGGGTGATGTGGCTAATTCTCAAAGCAGTTTTATACGGAGTCACCTAGTGCAG | 5820 fluorescence intensity (a.u.)
GGCGCCGTGCCGTAATCCATCTCCTCCGTCGTCCAACCTCCGGAGTCACCTAGTGCAG | 44900 fluorescence intensity (a.u.)
TTCCATTTCTTCCCCTCGCCAAGGCGAGGCCGCGAGAGGGCGGAGTCACCTAGTGCAG | 9040 fluorescence intensity (a.u.)
CCCCTCCGCCTCGTCCCCATCGGCCACTGCCACCACCGCCCGGAGTCACCTAGTGCAG | 3700 fluorescence intensity (a.u.)
CTGTAGAACTTGGACCAGCAGCATCAGCAGTAGTAGCAGGCGGAGTCACCTAGTGCAG | 3140 fluorescence intensity (a.u.)
AATCAATACAAAGTCTGAAAGCCATTATGGTGGCAGTAATCGGAGTCACCTAGTGCAG | 61300 fluorescence intensity (a.u.)
TGTACATTGTTTGAACTAATCAGTAATCATCACAGTGGTTCGGAGTCACCTAGTGCAG | 3160 fluorescence intensity (a.u.)
AACTTCAATTTCAAATAACAGGGTCAAATAAACAAACCTACGGAGTCACCTAGTGCAG | 4590 fluorescence intensity (a.u.)
CCTTAAATTTTCCTAAATCCTTACCTACCGTCATTCTCTCCGGAGTCACCTAGTGCAG | 47400 fluorescence intensity (a.u.)
CTGTTTCGCTGACGTGACGCCTACGTGGCATCCCAGTCATCGGAGTCACCTAGTGCAG | 40300 fluorescence intensity (a.u.)
ATTTTCGTGTGCAGTATATGTGTTCCCAACCCTGAGAGCCCGGAGTCACCTAGTGCAG | 3620 fluorescence intensity (a.u.)
ACATAATTGTATTATGCAGAACCAAAGCAGGCCACGTGAGCGGAGTCACCTAGTGCAG | 5470 fluorescence intensity (a.u.)

Sequence | binding signal
GACCATAAGTGTCCACGTATGCAAAACTCGACCTCCGTTTCGGAGTCACCTAGTGCAG | 13800 fluorescence intensity (a.u.)
ACACTATTAATTGTTTTATTAGGTTTCAGACGTTATTTTGCGGAGTCACCTAGTGCAG | 3150 fluorescence intensity (a.u.)
GCAGGCTGAATAAAACTGTATTGTCATCGATGATATTGGTCGGAGTCACCTAGTGCAG | 5020 fluorescence intensity (a.u.)
CTACATATCAGGTGTCCACGTCACCCTCTCTCTTTCCCCTCGGAGTCACCTAGTGCAG | 37200 fluorescence intensity (a.u.)
CTCGGGGTTAAGCAGAGGTTATCGTCCCCGCCGCAGGTTACGGAGTCACCTAGTGCAG | 4020 fluorescence intensity (a.u.)
ACCCAAAGCCACCCGCAACAACCGACGACGACGACGACCGCGGAGTCACCTAGTGCAG | 24100 fluorescence intensity (a.u.)
GTAAAGCCTCGATATATCGATCGATTCCAGCTGTGGCACCCGGAGTCACCTAGTGCAG | 3620 fluorescence intensity (a.u.)
CCCGAGAGCGAACGGCCGTCTGCCACGTCATTTTCGCCGCCGGAGTCACCTAGTGCAG | 29700 fluorescence intensity (a.u.)
TGGTTCAAAATGTAAACATTAGTTAAATGGTGATCCAAAGCGGAGTCACCTAGTGCAG | 49900 fluorescence intensity (a.u.)
AACAAGTGTGTTGGTGGTGGTGGAAGTTGTTACAGAATTGCGGAGTCACCTAGTGCAG | 3470 fluorescence intensity (a.u.)
GCATGCTCTCCGTGCCGTATGCGCTGTCGTAGGGCAGGTGCGGAGTCACCTAGTGCAG | 3760 fluorescence intensity (a.u.)
ATATATTCTATGTGGTCTGCCCACACGCAAGCATGAGCTCCGGAGTCACCTAGTGCAG | 3740 fluorescence intensity (a.u.)
TACCAGTGTCACGCAGTGACGCAATGGATCATGCTATCCACGGAGTCACCTAGTGCAG | 4450 fluorescence intensity (a.u.)
GTGATATTCTGTCTTCCTGTGATATCAGCACTGTTTTATGCGGAGTCACCTAGTGCAG | 3450 fluorescence intensity (a.u.)
CACACGCAAAGCTGCAAAAGTTGAATTCCATTATTCCACACGGAGTCACCTAGTGCAG | 65500 fluorescence intensity (a.u.)
GTAATTACAGCTCATGATTTTCTCTCTCTCTCTCTCTCTACGGAGTCACCTAGTGCAG | 19500 fluorescence intensity (a.u.)
CTTGCGATGCGTGGTGAGTGGTGACTGTAATGTAATGGAACGGAGTCACCTAGTGCAG | 3450 fluorescence intensity (a.u.)
TGAATATAAACACAACTACATTTAGCGACAGAAGAAGAACCGGAGTCACCTAGTGCAG | 40600 fluorescence intensity (a.u.)
GGTCTGGCGATGGAGCCTCCCGCCGGAGACGCCGCGCCGTCGGAGTCACCTAGTGCAG | 3540 fluorescence intensity (a.u.)
TTACACGTTAAGAAAGTGCTAAGTAAACAAGACTGCCTGACGGAGTCACCTAGTGCAG | 17700 fluorescence intensity (a.u.)
TATAGTTGTGTACTAGTGTCACTCACGCCACCCGTCTCATCGGAGTCACCTAGTGCAG | 3670 fluorescence intensity (a.u.)
